± gives the standard deviation of the averaged measurements. The full data set covers some 5,400 targets. This sample favours those with the largest changes.
Compound: Nc1nc2c(ncn2[C@@H]2O[C@H](COP(=O)(O)OP(=O)(O)OP(=O)(O)O)[C@@H](O)[C@H]2O)c(=O)[nH]1 [guanosine triphosphate]
Experiment: NP40-soluble protein abundance relative to vehicle (solubility fold change) (ratio); higher = more soluble protein in presence of GTP
Outline: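 Crude Jurkat lysate, prepared by Dounce homogenisation, was exposed to eight concentrations from 0.1 to 10 mM for 10 min at room temperature and then 3 min at 37 °C. Solubilisation used 0.8% NP40 with benzonase for 60 min at 4 °C, followed by ultracentrifugation and TMT labelling of the supernatant for LC-MS/MS. After vsn normalisation of intensities, each value is the fold change against the detergent-processed vehicle within each replicate, across three independent experiments.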

UniProt P84090, sequence (P84090 whole entry, looked up): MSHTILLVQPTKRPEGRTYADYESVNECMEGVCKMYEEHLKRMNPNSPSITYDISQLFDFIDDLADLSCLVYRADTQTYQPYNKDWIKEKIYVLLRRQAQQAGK
UniProt Q13769, sequence (Q13769 whole entry): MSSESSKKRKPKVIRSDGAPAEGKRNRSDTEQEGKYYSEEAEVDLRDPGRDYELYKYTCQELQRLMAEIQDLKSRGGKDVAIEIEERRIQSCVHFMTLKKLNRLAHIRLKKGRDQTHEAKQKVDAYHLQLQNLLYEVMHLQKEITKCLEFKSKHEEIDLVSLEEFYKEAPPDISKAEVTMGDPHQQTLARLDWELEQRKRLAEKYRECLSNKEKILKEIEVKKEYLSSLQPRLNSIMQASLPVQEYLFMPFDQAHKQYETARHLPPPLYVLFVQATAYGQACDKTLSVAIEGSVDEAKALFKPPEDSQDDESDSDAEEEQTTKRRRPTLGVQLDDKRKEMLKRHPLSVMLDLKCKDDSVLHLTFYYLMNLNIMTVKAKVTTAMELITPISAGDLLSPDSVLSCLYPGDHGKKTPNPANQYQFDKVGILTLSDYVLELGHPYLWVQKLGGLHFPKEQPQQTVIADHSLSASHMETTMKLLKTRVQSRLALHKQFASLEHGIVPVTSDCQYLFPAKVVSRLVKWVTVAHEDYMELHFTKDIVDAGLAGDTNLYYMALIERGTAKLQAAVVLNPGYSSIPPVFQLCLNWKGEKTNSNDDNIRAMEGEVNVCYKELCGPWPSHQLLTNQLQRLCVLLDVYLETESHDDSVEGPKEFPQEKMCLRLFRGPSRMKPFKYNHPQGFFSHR
UniProt Q8N3X1, sequence (Q8N3X1 whole entry): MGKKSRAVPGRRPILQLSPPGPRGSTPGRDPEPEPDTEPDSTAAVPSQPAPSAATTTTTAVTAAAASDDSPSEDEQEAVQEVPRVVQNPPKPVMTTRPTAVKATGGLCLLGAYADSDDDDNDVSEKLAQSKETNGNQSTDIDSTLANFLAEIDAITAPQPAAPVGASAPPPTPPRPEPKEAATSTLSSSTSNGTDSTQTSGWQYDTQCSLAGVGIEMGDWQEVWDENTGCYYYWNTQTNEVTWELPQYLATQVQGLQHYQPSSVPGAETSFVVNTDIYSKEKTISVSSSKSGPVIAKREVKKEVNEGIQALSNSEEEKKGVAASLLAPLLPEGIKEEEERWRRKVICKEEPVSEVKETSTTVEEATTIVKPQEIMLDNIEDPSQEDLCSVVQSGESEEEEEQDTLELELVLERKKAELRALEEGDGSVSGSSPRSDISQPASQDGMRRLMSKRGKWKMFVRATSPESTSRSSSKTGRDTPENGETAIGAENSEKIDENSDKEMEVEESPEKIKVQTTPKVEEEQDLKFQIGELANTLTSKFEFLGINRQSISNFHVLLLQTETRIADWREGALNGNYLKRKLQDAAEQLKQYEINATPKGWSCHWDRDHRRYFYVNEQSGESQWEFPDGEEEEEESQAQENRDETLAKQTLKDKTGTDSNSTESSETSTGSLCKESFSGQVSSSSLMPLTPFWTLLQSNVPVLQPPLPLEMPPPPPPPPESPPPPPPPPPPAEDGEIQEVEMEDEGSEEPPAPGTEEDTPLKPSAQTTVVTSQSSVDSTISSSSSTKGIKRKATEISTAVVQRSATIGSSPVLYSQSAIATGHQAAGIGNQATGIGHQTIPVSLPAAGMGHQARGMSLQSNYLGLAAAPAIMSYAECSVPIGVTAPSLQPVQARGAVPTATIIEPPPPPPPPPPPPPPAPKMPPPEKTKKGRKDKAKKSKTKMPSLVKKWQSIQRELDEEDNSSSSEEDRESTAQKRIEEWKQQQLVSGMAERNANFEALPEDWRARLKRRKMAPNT
UniProt Q6KCM7, sequence (Q6KCM7 whole entry): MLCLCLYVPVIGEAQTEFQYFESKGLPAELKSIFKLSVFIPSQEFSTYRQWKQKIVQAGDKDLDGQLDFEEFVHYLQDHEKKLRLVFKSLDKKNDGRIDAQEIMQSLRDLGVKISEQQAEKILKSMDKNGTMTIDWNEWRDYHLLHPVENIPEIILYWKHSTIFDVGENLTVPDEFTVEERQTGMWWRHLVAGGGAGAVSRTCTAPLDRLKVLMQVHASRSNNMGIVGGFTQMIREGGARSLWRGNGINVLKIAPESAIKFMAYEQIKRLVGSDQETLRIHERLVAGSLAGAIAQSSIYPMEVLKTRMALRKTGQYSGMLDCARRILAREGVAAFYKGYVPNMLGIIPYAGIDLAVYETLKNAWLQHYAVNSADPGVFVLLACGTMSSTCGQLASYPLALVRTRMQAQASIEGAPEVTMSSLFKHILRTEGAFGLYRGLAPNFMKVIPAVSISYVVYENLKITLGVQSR
UniProt Q5W0V3, sequence (Q5W0V3 whole entry): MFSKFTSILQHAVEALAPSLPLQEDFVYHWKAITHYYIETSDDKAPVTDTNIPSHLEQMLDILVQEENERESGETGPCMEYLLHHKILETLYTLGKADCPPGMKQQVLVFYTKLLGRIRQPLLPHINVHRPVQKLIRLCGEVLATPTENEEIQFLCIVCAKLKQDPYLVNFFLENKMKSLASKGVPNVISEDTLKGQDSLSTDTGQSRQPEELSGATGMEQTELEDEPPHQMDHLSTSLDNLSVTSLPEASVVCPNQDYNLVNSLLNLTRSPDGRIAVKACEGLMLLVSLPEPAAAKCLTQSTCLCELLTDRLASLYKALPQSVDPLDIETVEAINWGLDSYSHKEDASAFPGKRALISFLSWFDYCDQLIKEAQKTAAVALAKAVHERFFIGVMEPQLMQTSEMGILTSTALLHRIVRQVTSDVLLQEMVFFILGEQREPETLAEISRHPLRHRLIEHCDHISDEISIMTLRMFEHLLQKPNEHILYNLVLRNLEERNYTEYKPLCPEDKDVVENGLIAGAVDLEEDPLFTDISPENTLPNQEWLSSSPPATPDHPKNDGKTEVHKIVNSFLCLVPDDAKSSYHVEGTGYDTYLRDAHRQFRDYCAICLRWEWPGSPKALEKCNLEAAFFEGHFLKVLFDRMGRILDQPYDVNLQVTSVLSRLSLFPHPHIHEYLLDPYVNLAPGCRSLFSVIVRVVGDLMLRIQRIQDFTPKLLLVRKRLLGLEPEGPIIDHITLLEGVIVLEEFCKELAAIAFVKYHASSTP
UniProt Q86WQ0, sequence (Q86WQ0 whole entry): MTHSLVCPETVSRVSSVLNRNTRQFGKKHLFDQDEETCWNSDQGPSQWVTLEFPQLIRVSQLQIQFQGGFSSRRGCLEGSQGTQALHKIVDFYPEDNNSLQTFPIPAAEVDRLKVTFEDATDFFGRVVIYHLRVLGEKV
UniProt Q8N766, sequence (Q8N766 whole entry): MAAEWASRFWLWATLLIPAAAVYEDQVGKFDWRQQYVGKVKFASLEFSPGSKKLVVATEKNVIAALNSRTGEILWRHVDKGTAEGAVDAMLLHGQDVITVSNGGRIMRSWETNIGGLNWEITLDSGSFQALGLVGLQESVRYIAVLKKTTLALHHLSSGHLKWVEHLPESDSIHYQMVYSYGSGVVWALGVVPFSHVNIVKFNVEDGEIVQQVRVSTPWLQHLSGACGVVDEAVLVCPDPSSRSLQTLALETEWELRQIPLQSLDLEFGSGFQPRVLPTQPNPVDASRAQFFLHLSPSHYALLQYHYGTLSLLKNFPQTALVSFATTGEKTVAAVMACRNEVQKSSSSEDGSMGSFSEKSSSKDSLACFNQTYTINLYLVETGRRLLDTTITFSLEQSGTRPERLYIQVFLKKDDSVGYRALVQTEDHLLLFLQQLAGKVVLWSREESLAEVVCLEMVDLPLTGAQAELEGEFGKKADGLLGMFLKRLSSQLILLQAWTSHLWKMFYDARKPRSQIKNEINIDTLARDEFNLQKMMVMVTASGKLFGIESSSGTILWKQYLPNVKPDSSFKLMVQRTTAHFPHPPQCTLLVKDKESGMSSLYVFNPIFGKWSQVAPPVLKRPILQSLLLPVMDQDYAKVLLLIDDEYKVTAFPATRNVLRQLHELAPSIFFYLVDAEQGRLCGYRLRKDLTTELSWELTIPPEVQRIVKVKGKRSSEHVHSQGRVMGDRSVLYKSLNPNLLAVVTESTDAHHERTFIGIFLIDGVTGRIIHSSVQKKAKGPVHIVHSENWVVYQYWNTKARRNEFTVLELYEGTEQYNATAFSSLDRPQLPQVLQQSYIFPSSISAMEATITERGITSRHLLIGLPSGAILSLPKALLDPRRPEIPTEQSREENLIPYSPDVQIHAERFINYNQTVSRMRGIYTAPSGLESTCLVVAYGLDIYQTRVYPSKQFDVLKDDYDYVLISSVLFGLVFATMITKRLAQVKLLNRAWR
UniProt Q8WUF8, sequence (Q8WUF8 whole entry): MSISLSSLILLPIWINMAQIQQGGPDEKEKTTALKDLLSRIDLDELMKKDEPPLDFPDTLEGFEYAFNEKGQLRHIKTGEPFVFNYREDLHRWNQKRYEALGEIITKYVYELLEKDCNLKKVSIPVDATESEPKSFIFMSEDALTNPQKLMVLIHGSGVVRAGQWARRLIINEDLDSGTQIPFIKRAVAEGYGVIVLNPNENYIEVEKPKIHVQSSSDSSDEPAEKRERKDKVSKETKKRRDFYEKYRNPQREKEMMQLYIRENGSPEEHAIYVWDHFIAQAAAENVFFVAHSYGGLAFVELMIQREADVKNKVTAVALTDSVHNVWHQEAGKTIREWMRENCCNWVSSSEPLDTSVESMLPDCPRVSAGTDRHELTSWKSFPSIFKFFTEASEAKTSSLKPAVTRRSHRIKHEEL
UniProt Q86V88, sequence (Q86V88 whole entry): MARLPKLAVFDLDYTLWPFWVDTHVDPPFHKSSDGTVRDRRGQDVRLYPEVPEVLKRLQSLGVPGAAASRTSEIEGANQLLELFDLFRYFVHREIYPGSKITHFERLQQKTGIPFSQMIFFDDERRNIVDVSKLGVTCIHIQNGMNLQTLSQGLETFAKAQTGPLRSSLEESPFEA
UniProt Q00688, sequence (Q00688 whole entry): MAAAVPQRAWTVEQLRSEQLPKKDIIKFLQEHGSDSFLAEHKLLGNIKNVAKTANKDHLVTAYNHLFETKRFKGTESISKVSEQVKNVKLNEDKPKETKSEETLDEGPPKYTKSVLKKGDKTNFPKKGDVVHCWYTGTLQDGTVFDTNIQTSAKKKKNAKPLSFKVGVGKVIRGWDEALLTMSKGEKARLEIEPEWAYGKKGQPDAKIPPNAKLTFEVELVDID

Target	NP40-soluble protein abundance (concentration: 0.1mM)	NP40-soluble protein abundance (concentration: 0.5mM)	NP40-soluble protein abundance (concentration: 1mM)	NP40-soluble protein abundance (concentration: 2mM)	NP40-soluble protein abundance (concentration: 4mM)	NP40-soluble protein abundance (concentration: 6mM)	NP40-soluble protein abundance (concentration: 8mM)	NP40-soluble protein abundance (concentration: 10mM)
UniProt Q14156|Q14156-3	1.13 ± 0.049	1.105 ± 0.011	1.09 ± 0.11	1.1 ± 0.021	1.21 ± 0.11	1.1 ± 0.16	1.0338 ± 0.00078	1.01 ± 0.013
P62158 (UniProt P0DP23)	0.715 ± 0.11	0.763 ± 0.14	0.991 ± 0.17	1.12 ± 0.19	1.09 ± 0.21	1.15 ± 0.24	0.939 ± 0.14	1.14 ± 0.11
FAM160B1 (UniProt Q5W0V3)	1.03 ± 0.037	1.03 ± 0.027	0.964 ± 0.029	0.959 ± 0.02	0.9389 ± 0.0083	0.922 ± 0.0022	0.91 ± 0.033	0.894 ± 0.051
THOC2 (UniProt Q8NI27)	1.14 ± 0.054	1.33 ± 0.14	1.39 ± 0.15	1.72 ± 0.29	2.05 ± 0.4	2.18 ± 0.51	2.23 ± 0.54	2.16 ± 0.48
UniProt Q12802|Q12802-2|Q12802-4	0.99 ± 0.12	1.01 ± 0.092	1.01 ± 0.099	1 ± 0.12	0.977 ± 0.11	1.04 ± 0.11	1.02 ± 0.1	1.02 ± 0.084
ZC3H13 (UniProt Q5T200)	1.01 ± 0.055	1.02 ± 0.063	1.07 ± 0.054	1.08 ± 0.063	1.12 ± 0.059	1.12 ± 0.055	1.24 ± 0.099	1.18 ± 0.1
UniProt Q7Z2T5	1.05 ± 0.05	1.09 ± 0.014	1.08 ± 0.035	1.21 ± 0.059	1.32 ± 0.072	1.42 ± 0.08	1.44 ± 0.059	1.57 ± 0.024
UniProt Q8N2K0|Q8N2K0-2	1.09 ± 0.011	1.04 ± 0.051	1.01 ± 0.017	1.017 ± 0.0025	1.03 ± 0.015	1.01 ± 0.023	0.997 ± 0.031	0.976 ± 0.034
THOC5 (UniProt Q13769)	1.18 ± 0.0098	1.35 ± 0.093	1.5 ± 0.18	1.83 ± 0.36	2.21 ± 0.56	2.3 ± 0.66	2.45 ± 0.77	2.37 ± 0.74
UniProt Q8WUF8|Q8WUF8-3	1.03 ± 0.14	1.03 ± 0.051	0.978 ± 0.14	1 ± 0.044	0.966 ± 0.028	1.01 ± 0.014	0.959 ± 0.021	0.99 ± 0.023
FKBP3 (UniProt Q00688)	0.911 ± 0.048	0.906 ± 0.066	0.943 ± 0.073	0.906 ± 0.081	0.902 ± 0.081	0.905 ± 0.082	0.925 ± 0.077	0.943 ± 0.09
LARP1 (UniProt Q6PKG0)	1.02 ± 0.039	1.11 ± 0.06	1.32 ± 0.1	1.46 ± 0.11	1.66 ± 0.16	1.78 ± 0.17	1.88 ± 0.22	1.99 ± 0.22
UniProt P84090	1.06 ± 0.1	1.02 ± 0.06	1.26 ± 0.18	1.34 ± 0.11	1.42 ± 0.16	1.54 ± 0.1	1.65 ± 0.14	1.95 ± 0.38
UniProt Q02880|Q02880-2	1.08 ± 0.06	1.09 ± 0.065	1.21 ± 0.06	1.37 ± 0.11	1.68 ± 0.17	1.85 ± 0.27	1.99 ± 0.26	2.08 ± 0.34
Q5QPL9|Q9UKM9-2|Q9UKM9 (UniProt Q9UKM9)	0.927 ± 0.04	1 ± 0.025	1.07 ± 0.14	1.07 ± 0.2	1.07 ± 0.28	1.05 ± 0.25	1.01 ± 0.24	0.949 ± 0.23
SLC25A24 (UniProt Q6NUK1)	0.934 ± 0.055	0.93 ± 0.033	0.857 ± 0.039	0.854 ± 0.014	0.837 ± 0.026	0.845 ± 0.024	0.809 ± 0.061	0.817 ± 0.057
UniProt Q6WKZ4|Q6WKZ4-3	1.02 ± 0.049	0.951 ± 0.044	0.946 ± 0.05	0.921 ± 0.056	0.933 ± 0.058	0.901 ± 0.022	0.943 ± 0.057	0.89 ± 0.038
UniProt Q8N766|Q8N766-2|Q8N766-3|Q8N766-4	1.01 ± 0.055	1.03 ± 0.1	0.938 ± 0.046	0.964 ± 0.12	0.951 ± 0.098	0.926 ± 0.093	0.901 ± 0.015	0.897 ± 0.063
UniProt Q13642-1|Q13642-4|Q13642-5	1.07 ± 0.16	1.09 ± 0.17	0.946 ± 0.13	0.921 ± 0.14	0.932 ± 0.12	0.911 ± 0.12	0.952 ± 0.093	0.915 ± 0.15
CHMP7 (UniProt Q8WUX9)	0.945 ± 0.058	0.935 ± 0.087	0.973 ± 0.085	0.92 ± 0.11	0.884 ± 0.074	0.9 ± 0.045	0.912 ± 0.1	0.889 ± 0.084
PPP1CA (UniProt P62136)	0.894 ± 0.12	0.92 ± 0.12	0.861 ± 0.081	0.834 ± 0.072	0.855 ± 0.083	0.853 ± 0.056	0.837 ± 0.098	0.828 ± 0.092
UniProt Q13303-2	1.05 ± 0.045	1.06 ± 0.11	0.954 ± 0.086	1 ± 0.14	0.984 ± 0.11	0.973 ± 0.14	0.898 ± 0.024	0.904 ± 0.043
UniProt Q86WQ0|Q86WQ0-2	0.973 ± 0.06	0.939 ± 0.017	0.882 ± 0.094	0.9 ± 0.082	0.884 ± 0.14	0.897 ± 0.096	0.849 ± 0.13	0.862 ± 0.099
UniProt Q6KCM7|Q6KCM7-2|Q6KCM7-3|Q6KCM7-4|Q6KCM7-5|Q6KCM7-6	1.12 ± 0.041	1.08 ± 0.034	1.06 ± 0.058	1.04 ± 0.016	1.04 ± 0.066	1.019 ± 0.0034	0.982 ± 0.061	0.989 ± 0.098
UniProt Q8N5G2	1.07 ± 0.1	1.03 ± 0.089	1.12 ± 0.15	1.3 ± 0.057	1.26 ± 0.24	1.16 ± 0.17	1.24 ± 0.21	1.43 ± 0.25
UniProt Q86V88|Q86V88-2	0.975 ± 0.052	0.901 ± 0.079	0.953 ± 0.11	0.872 ± 0.064	0.869 ± 0.048	0.839 ± 0.089	0.858 ± 0.058	0.88 ± 0.078
TRAPPC6B (UniProt Q86SZ2)	1.06 ± 0.015	0.988 ± 0.077	0.954 ± 0.058	0.997 ± 0.092	0.999 ± 0.049	0.963 ± 0.088	0.885 ± 0.017	0.958 ± 0.065
GALNT2 (UniProt Q10471)	1.02 ± 0.025	0.97 ± 0.021	0.9568 ± 0.0034	0.917 ± 0.014	0.928 ± 0.022	0.901 ± 0.012	0.927 ± 0.046	0.861 ± 0.052
UniProt Q8N3X1|Q8N3X1-2	1.05 ± 0.043	1.01 ± 0.076	1.09 ± 0.022	1.27 ± 0.017	1.39 ± 0.024	1.64 ± 0.031	1.77 ± 0.15	2.04 ± 0.24

— the supplement of paper PMC6411743
